Several values for one entry are separate records, joined by “and”; a condition that tells them apart may be missing. Equal values may be shown once. Results filed as inconclusive are left out. Activity calls are given as the source filed them. Calls come from the whole dose curve; as a rule, active = well fitted curve in the direction sought with a large enough effect; inconclusive = small, poorly fitted or top-dose-only effect, or another doubt; inactive = no such curve, though single readings can be large or run the other way.
Experiment: qHTS Assay for Identifying Gametocytocidal Compounds (AID 743244);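 for max response: actives lower the fluorescent signal which means gametocytes are killed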
Settings: P. falciparum 3D7 stage III-V gametocytes, alamarBlue, 72 h; max response: stronger effect = lower value
Text: Malaria cases and deaths have dropped 50% in 29 countries since 2000 due to the combined effects of long-lasting insecticidal bednets, indoor residual spraying, and artemisinin-based combination therapies (ACTs). This success has raised hopes for malaria eradication and consequently stimulated interest in developing new reagents that block gametocyte transmission such as novel and safe gametocytocidal drugs. However, previous drug development efforts have focused primarily on the asexual parasites that cause symptoms, but not malaria transmission. Consequently, patients can remain infectious for weeks after the clearance of asexual parasites and clinical symptoms. To be transmitted from person to person via a mosquito, the parasites must switch from asexual to sexual development and produce male and female gametocytes. Malaria gametocytes consist of five stages (I, II, III, IV and V). The late stage gametocytes (III, IV and V) are difficult to be cultured in vitro and the long lifespan of mature gametocytes allows them being transmitted from host to mosquitoes unless they are completely eliminated by gametocytocidal agents. To identify gametocytocidal compounds which are capable of killing late stage P. falciparum gametocytes, a high throughput gametocyte viability assay was employed. This assay uses oxidoreduction indicator, alamarBlue, as a general measure of metabolic activity of gametocytes. Within live cells, the nonfluorescent resazurin is reduced to resorufin, a bright red fluorescence dye. Fluorescence decreases upon treatment of gametocytocidal compounds. P. falciparum gametocyte (3D7 strain) was used in this study.
The 1536-well gametocycidal viability assay was based on the previous method of Tanaka et al. Stage III-V gametocytes were tested against three compound libraries, including 4265 compounds from NCGC pharmaceutical collection, 400 from Malaria Box library, and 550 from an internal collection of kinase inhibitors. Briefly, 2.5 ul/well incomplete medium was dispensed into each well of 1,536-well plates using the Multidrop Combi followed by 23 nl compound transferring using the NX-TR Pintool (WAKO Scientific Solutions, San Diego, CA). Then, 2.5 ul/well of gametocytes was dispensed with a seeding density of 20,000 cells/well using the Multidrop Combi. The assay plates were incubated for 72 h at 37C with 5% CO2. After addition of 5 ul/well of 2X AlamarBlue dye (Life Technologies, cat. no. DAL1100), the plates were incubated for 24 h at 37C with 5% CO2 and then were read in a fluorescence detection mode (Ex = 525 nm, Em = 598 nm) on a ViewLux plate reader (PerkinElmer).
% is set by controls: 0 for no effect and ±100 for the full control effect; potency is the fitted concentration of half-maximal effect.

| Compound | max response | Potency |
| --- | --- | --- |
| CCOc1cc(C=O)ccc1O | -3.19% (inactive) | – |
| c1ccc2c(c1)Sc1ccccc1N2C[C@@H]1CN2CCC1CC2 | -2.33% (inactive) | – |
| O=Cc1ccccc1 | -4.29% (inactive) | – |
| O=C(O)CNC(=O)C(CS)Cc1ccccc1 (stereo not given) | -3.2% (inactive) | – |
| C[N+](C)(C)CC(=O)[O-] | 14.9% (inactive) | – |
| Cc1nnc2n1-c1sc(Br)cc1C(c1ccccc1Cl)=NC2 | 6.14% (inactive) | – |
| CCOC(=O)C1(c2ccccc2)CCCN(C)CC1 (stereo not given) | 9.62% (inactive) | – |
| CC[C@@H](O)C(C[C@@H](C)N(C)C)(c1ccccc1)c1ccccc1 | 5.08% (inactive) | – |
| CCC(=O)O[C@](Cc1ccccc1)(c1ccccc1)[C@H](C)CN(C)C | 0.382% (inactive) | – |
| COc1cc(C[C@H](C)N)c(OC)cc1C | -10.7% (inactive) | – |
| CN1CCC[C@H]1c1cccnc1 | 8.91% (inactive) | – |
| CN1CC[C@@]23CCCC[C@@H]2[C@@H]1Cc1ccc(O)cc13 | 4.44% (inactive) | – |
| OCCN(CCO)CCO | 5.27% (inactive) | – |
| C[C@]12CCC(=O)C[C@@H]1CC[C@@H]1[C@@H]2CC[C@@]2(C)[C@H]1CC[C@]2(C)O | -5.63% (inactive) | – |
| C[C@]12CC[C@H]3[C@@H](CCC4=CC(=O)CC[C@@]43C)[C@@H]1CC[C@H]2O | -4.18% (inactive) | – |
| O=[N+]([O-])c1ccc(O[C@@H]2O[C@H](CO)[C@@H](O)[C@H](O)[C@H]2F)c([N+](=O)[O-])c1 | 12.9% (inactive) | – |
| C/C=C(\CC)C(=O)NC(N)=O | -0.86% (inactive) | – |
| Oc1cc[c]([Hg][Cl])cc1 | – | 3.55 µM (active) and 2.82 µM (active) |
| CN[C@]1(c2ccccc2Cl)CCCCC1=O | 1.48% (inactive) | – |
| CN[C@@]1(c2ccccc2Cl)CCCCC1=O | 0.413% (inactive) | – |

| Compound | max response | Potency |
| --- | --- | --- |
| CC(N)Cc1ccc2c(c1)OCO2 (stereo not given) | -8.54% (inactive) | – |
| COc1ccc(OC)c(C[C@H](C)N)c1 | -1.24% (inactive) | – |
| CC(=O)O[C@H]1C[C@H](O[C@H]2[C@@H](O)C[C@H](O[C@H]3[C@@H](O)C[C@H](OC4CC[C@@]5(C)C(CC[C@@H]6[C@@H]5CC[C@]5(C)[C@@H](C7=CC(=O)OC7)[C@@H](O)C[C@]65O)C4)O[C@@H]3C)O[C@@H]2C)O[C@H](C)[C@H]1O[C@@H]1O[C@H](CO)[C@@H](O)[C@H](O)[C@H]1O (stereo not given in full) | 7.87% (inactive) | – |
| COc1cc([C@@H]2c3cc4c(cc3[C@@H](O)[C@H]3COC(=O)[C@H]23)OCO4)cc(OC)c1O | 5.77% (inactive) | – |
| O=C(O)CCCO | 2.34% (inactive) | – |
| Cc1ccc2c(c1)[C@]13CCCC[C@@H]1[C@H](C2)N(C)CC3 | -5.26% (inactive) | – |
| O=P1(N(CCCl)CCCl)NC(OO)CCO1 (stereo not given) | -1.64% (inactive) | – |
| C[C@@H]1[C@H]2Cc3ccc(O)cc3[C@]1(C)CCN2C | -6.63% (inactive) | – |
| C[C@]12CC[C@H]3[C@@H](CCC4=CC(=O)CC[C@@]43C)[C@@H]1CC[C@@H]2OC(=O)CCc1ccccc1 | 3.81% (inactive) | – |
| C#C[C@]1(OC(=O)CCCCCC)CC[C@H]2[C@@H]3CCC4=CC(=O)CC[C@@H]4[C@H]3CC[C@@]21C | -5.44% (inactive) | – |
| C1CN(P2(N3CC3)=NP(N3CC3)(N3CC3)=NP(N3CC3)(N3CC3)=N2)CCO1 (stereo not given) | -9.28% (inactive) | – |
| CCCCNC(C)(C)[P+](=O)O | -17.6% (inactive) | – |
| C[C@@H](N)C(=O)c1ccccc1 | -12.7% (inactive) | – |
| CNC(C)CC1CCCCC1 (stereo not given) | -3.52% (inactive) | – |
| COC(=O)c1ccccc1C(=O)OC | -14.6% (inactive) | – |
| C=CCC1([C@@H](C)CCC)C(=O)NC(=O)NC1=O | 0.546% (inactive) | – |
| O=C1CN=C(c2ccccc2)c2cc(Cl)ccc2N1 | 38.4% (inactive) | – |
| Oc1ccc2c3c1O[C@H]1[C@@H](O)C=C[C@H]4[C@H](C2)NCC[C@@]341 | 8.16% (inactive) | – |
| CN(C)CCO | 29.8% (inactive) | – |
| Clc1ccc([C@@H]2C[C@H]3CC[C@@H]2N3)cn1 | 7.9% (inactive) | – |

Source: PubChem BioAssay (NCATS)
